p53ts 39C tox – p53ts cell cytotoxicity, nonpermissive temperature; Potency, µM (top dose mostly 46.1 µM), for the others: at the top dose activity change, negative = cell killing, actives largely listed as cytotoxic; 130,000 compounds, 1.5% hits; H1299-p53A138V viability at 39C, ATP luminescence, 24 h; further: nearly all actives have a fitted effect of over 55% in size
Luciferase inh – inhibitors of firefly luciferase | 72,000 compounds, 2.2% hits | Potency, µM (doses to about 57.1 µM), without a hit: top-dose activity change, negative = inhibition, most hits filed as inhibitors | P08659 | purified firefly luciferase, luminescence, 8 min; further: nearly all actives have a fitted effect of over 40% in size
Target sequence (P08659 whole entry, looked up): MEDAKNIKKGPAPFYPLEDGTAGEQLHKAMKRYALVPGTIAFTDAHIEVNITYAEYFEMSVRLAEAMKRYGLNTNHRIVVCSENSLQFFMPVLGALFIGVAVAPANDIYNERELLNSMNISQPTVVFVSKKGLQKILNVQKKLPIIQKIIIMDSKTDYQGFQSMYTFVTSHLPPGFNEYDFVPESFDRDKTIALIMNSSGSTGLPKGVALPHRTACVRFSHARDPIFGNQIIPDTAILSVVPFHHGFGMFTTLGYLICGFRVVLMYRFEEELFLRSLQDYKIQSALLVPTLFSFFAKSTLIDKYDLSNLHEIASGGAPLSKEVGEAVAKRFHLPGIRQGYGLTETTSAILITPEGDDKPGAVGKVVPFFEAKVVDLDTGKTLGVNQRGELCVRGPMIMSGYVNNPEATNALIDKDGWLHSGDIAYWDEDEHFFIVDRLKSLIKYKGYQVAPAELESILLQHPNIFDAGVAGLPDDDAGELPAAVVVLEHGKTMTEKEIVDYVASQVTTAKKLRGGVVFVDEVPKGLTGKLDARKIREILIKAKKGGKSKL
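qHTS concentration-response profiling: light output of P. pyralis luciferase with luciferin and 10 uM ATP, imidazole buffer pH 7.2. Read by luminescence after 8-min room-temperature incubation.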
p53ts 32C kill – p53ts cell cytotoxicity, permissive temperature | H1299-p53A138V at 32C, ATP luminescence viability, 24 h | Potency, µM (highest dose often 46.1 µM), for the others: top-dose activity change, negative = cytotoxicity, hits mostly cytotoxic | 130,000 compounds, 0.93% hits;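 further: 0% = DMSO and -100% = full killing by reference compound; nearly all actives have a fitted effect of over 55% in size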
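H1299-p53 A138V cells (temperature-sensitive p53) exposed 24 h to up to 46 uM compound at 32C, where p53 is wild-type in conformation. Viability read as ATP luminescence and normalised to DMSO and 100 uM tamoxifen. AC50 fitted with the Hill equation.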
* = called active by the depositor; u = inconclusive; x = no result given; [ ] = dose if it differs, or a comment. Rows were chosen to be rich in hits. Some 2.5% of all compounds tested hit in one or more screens of this group. The call rests on the fitted dose curve; in most records, active means well fitted curve in the direction sought with a large enough effect; inconclusive means small, poorly fitted or top-dose-only effect, or another doubt; inactive means no such curve, though single readings can be large; an effect the other way counts as inactive or inconclusive. Unless noted, on the % scale 0 is the no-effect control and ±100 the full control effect; potency means the concentration at half of the fitted maximal effect.

SMILES	p53ts 39C tox	Luciferase inh	p53ts 32C kill
O=C(COc1ccc(Cl)cc1Cl)NCc1ccncc1	0.2%	-7.0%	-3.8%
COc1cccc(Oc2cn[nH]c2-c2ccc(OC)cc2O)c1	u	2.0%	-4.3%
N#Cc1nc(-c2ccc(COc3ccccc3)o2)oc1NCc1cccnc1	-5.1%	x	4.3%
CC(=O)N1CCCC1c1nc2ccccc2n1Cc1ccccc1C (stereo not drawn)	120.3%	x	115.5%
Cc1ccc(OCC(=O)N2CCCc3ccccc32)cc1	-8.0%	x	-1.0%
C=CCNc1nc(-c2ccc(O)c(C(N)=O)c2)cs1	x	-1.2%[25.5 µM]	x
Cc1ccc(-c2nc(-c3ccccn3)no2)cc1Cl	2.51µM*	0.398µM*	2µM*
Cc1cc2c(c(=O)o1)[C@H](O)[C@H]1O[C@@H]1C2=O	7.8%[9.22 µM]	1.2%[11.4 µM]	1.0%[9.22 µM]
O=C(O)CCC(=O)c1ccc2c(c1)OCCCO2	-9.4%	3.6%	-0.1%
CCOc1ccc(S(=O)(=O)Nc2cccc(-c3ccc(N4CCCC4)nn3)c2)cc1	u	x	-11.5%
Cc1cc(NC(=O)c2ccccc2)sc1C	u	12.6µM*	u
O=S(=O)(O)[C@@H](c1ccccc1)[C@@H](O)c1ccccc1	-4.0%[9.22 µM]	1.0%[11.4 µM]	8.4%[9.22 µM]
COc1ccc2oc(C(=O)C3CC3)c(N)c2c1	-17.2%	25.1µM*	-19.3%
O[C@H](CNc1ccccn1)c1ccccc1	5.2%[9.22 µM]	1.7%[11.4 µM]	10.5%[9.22 µM]
CCCN1CCN(CCCNC(=O)C2CCCN(c3nc4ccc(OCC)cc4s3)C2)CC1 (stereo not drawn)	u	7.94µM*	u
CC(C)=NOC[C@@H](O)[C@@H]1O[C@@H]2OC(C)(C)O[C@@H]2[C@H]1O	2.3%[9.22 µM]	1.3%[11.4 µM]	3.7%[9.22 µM]
COc1ccc(C)cc1NC(=O)Cn1cc(S(=O)(=O)Cc2ccccc2Cl)c2ccccc21	x	x	-7.5%
O=C(Nc1nnc(Cc2ccccc2)s1)c1cccs1	-15.5%	-17.6%	-5.6%
Cc1cc(N2CCCCC2)n2nc(C)c(-c3ccccc3)c2n1	4.2%	-0.6%	-2.7%
COc1ccccc1Cn1c(=O)[nH]c2cccnc21	3.9%	3.3%	2.7%
Cc1ccc(C)c(NC(=O)c2ccc(=O)n(Cc3ccc(F)cc3)c2)c1	-27.2%	x	3.5%
CCN(CC)c1ccc2c(c1)oc(=O)c1c(Cl)cc(=O)oc12	12.6µM*	-1.6%	12.6µM*
O=C(c1cccs1)N1CCn2c1nc1ccccc12	u	15.8µM*	u
CCCCCCCCC(=O)NCc1cc(OC)c(O)cc1I	31.6µM*	-1.7%	3.8%
COc1cc(C(=O)Nc2nc(-c3cccs3)cs2)cc(OC)c1OC	u	-0.4%	u
SMILES	p53ts 39C tox	Luciferase inh	p53ts 32C kill
O=C(CC(NCc1cccnc1)C(=O)O)Nc1ccc(F)cc1 (stereo not drawn)	14.5%	x	-4.1%
COC(=O)C1CCN(c2csc3ccc(C)cc3c2=O)CC1	-29.8%	x	-25.1%
CC/C=C\CC[C@H](OC(=O)c1ccc(Br)cc1)C1=CCCCC1=O	-7.6%[9.22 µM]	0.3%[11.4 µM]	-1.4%[9.22 µM]
OCCNCCCOc1cccc(Cl)c1Cl	12.6µM*	0.6%	u
Nc1ccc(-c2nc3ccc(-c4nc5ccc(N)cc5[nH]4)cc3[nH]2)cc1	11.2%	x	-13.9%
NC(Cc1ccccc1)=NCC(=O)O	-1.3%[9.22 µM]	2.0%[11.4 µM]	0.4%[9.22 µM]
CC/C=C\CC[C@H](O)C1=CCCCC1=O	-1.0%[9.22 µM]	2.5%[11.4 µM]	-8.1%[9.22 µM]
C[C@@H]1O[C@@H](O)[C@@H](O)[C@H](O)[C@H]1O	-8.0%[9.22 µM]	0.6%[11.4 µM]	-2.8%[9.22 µM]
COc1ccc(C(=O)CN2C(=O)c3ccccc3C2=O)c(OC)c1C	11.9%	-1.3%	10.0%
Cc1cc(C)c(NC(=O)Cn2c(=O)n(Cc3ccc(C(=O)NCc4ccc5c(c4)OCO5)cc3)c(=O)c3ccccc32)c(C)c1	5.01µM*	x	u
CNCC[C@@H](Oc1ccccc1C)c1ccccc1	-24.0%	-0.1%	-1.2%
Cc1ccc(NC(=O)Cn2c(=O)n(-c3ccc(C)cc3)c(=O)c3ccc(C(=O)NCc4ccccc4Cl)cc32)cc1	1.26µM*	x	6.31µM*
c1ccc(-c2nc(-c3ccccn3)no2)cc1	7.08µM*	x	5.62µM*
O=C(CN1C(=O)COc2ccc(S(=O)(=O)N3CCOCC3)cc21)N1CCN(c2ccc(Cl)cc2)CC1	4.9%	x	0.6%
